Shown are actives, neighbours in structure and some others; about 21% of the full set was active somewhere.
Pf growth 96h: Primary qHTS for delayed death inhibitors of the malarial parasite plastid, 96 hour incubation. AID 504834, 2011. 320,000 compounds, 6.9% hits. Potency, µM (highest dose often 28.7 µM), inactives show top-dose activity change, negative = inhibition, hits mostly inhibitors. P. falciparum luciferase reporter growth, 96 h; note: potency is the fitted concentration of half-maximal effect; % is set by controls: 0 for no effect and ±100 for the full control effect
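P. falciparum expressing integrated firefly luciferase grown in erythrocytes (2% hematocrit, 0.05% parasitemia final) with compounds for 96 hours at 37 C, 5% CO2. Growth inhibition read as loss of luminescence after adding luciferase detection reagent.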
Cycloheximide cs: Cycloheximide Counterscreen for Small Molecule Inhibitors of Shiga Toxin; cell reporter, cycloheximide protein synthesis inhibition counterscreen; max response, %; 300,000 compounds, 12% hits; in the data active = max response mostly above about 13%, no sharp cut-off; inactive = mostly below about 14%; note: read at 38.3 µM for the half of the compounds with a filed dose; 0% is about no effect
Pf growth 48h: Primary qHTS for delayed death inhibitors of the malarial parasite plastid, 48 hour incubation; Potency, µM (highest dose often 28.7 µM), for inactives: at the top dose activity change, negative = inhibition, most hits filed as inhibitors; 310,000 compounds, 5.9% hits; P. falciparum luciferase growth in erythrocytes, 48 h; note: potency is the fitted concentration of half-maximal effect; % is set by controls: 0 for no effect and ±100 for the full control effect
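Growth was read as firefly luciferase luminescence after a 48 h, 37 C, 5% CO2 exposure of compounds to reporter-bearing P. falciparum cultures (0.1% parasitemia, 2% hematocrit final) in Albumax-supplemented RPMI 1640.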
Giardia FBPA inh: qHTS Assay for Inhibitors of Fructose-1,6-bisphosphate Aldolase from Giardia Lamblia; A8B2U2; purified Giardia FBPA; Potency, µM (top dose mostly 59.6 µM), for the others: at the highest dose activity, negative = inhibition, most hits filed as inhibitors; 290,000 compounds, 0.71% hits; AID 2451, 2010; note: potency is the fitted concentration of half-maximal effect; % is set by controls: 0 for no effect and ±100 for the full control effect; nearly all actives have a fitted effect of over 55% in size
Target sequence (A8B2U2 whole entry, looked up): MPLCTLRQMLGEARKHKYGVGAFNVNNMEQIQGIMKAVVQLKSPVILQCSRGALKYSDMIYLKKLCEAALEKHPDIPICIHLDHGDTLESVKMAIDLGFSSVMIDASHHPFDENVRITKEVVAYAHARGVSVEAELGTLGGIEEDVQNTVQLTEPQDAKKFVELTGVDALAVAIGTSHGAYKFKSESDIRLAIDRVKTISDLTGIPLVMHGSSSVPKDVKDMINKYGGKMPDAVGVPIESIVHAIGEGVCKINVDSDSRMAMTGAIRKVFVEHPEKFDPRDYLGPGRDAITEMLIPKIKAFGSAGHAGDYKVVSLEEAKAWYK
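Giardia FBPA (40 nM reagent) was preincubated 10 min at RT with compound (up to 57.5 uM final), then substrate plus GAPDH/TPI/NAD/arsenate coupling system with diaphorase/resazurin was added; resorufin fluorescence (525/598 nm) was read after 20 min.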
NS1 inh: qHTS Assay for Inhibitors of Influenza NS1 Protein Function. 270,000 compounds, 0.4% hits. Potency, µM (titrated, usually from 46.1 µM), inactives show at the top dose activity, positive = more growth. AID 2326, 2010; calls by dose curve; note: potency is the fitted concentration of half-maximal effect; actives are rising curves; nearly all actives have a fitted effect of over 50% in size
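A cell-based growth assay was used: compounds that relieve NS1-induced slow growth of budding yeast raise OD600. Assay medium was yeast nitrogen base with ammonium sulphate and -URA supplement, pH 6.0, with 2% galactose.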
Shiga inhibitor: A qHTS for Small Molecule Inhibitors of Shiga Toxin. Vero cells, Shiga toxin protein synthesis inhibition reporter. inhibition, % at 38.7 µM. 290,000 compounds, 9.2% hits; in the data active = inhibition mostly above about 28%, no sharp cut-off; inactive = mostly below about 43%; note: 0% is about no effect
* marks the source's active call; other numbers are inactive results; ? = inconclusive; . = no result shown; [ ] = another dose, or the depositor's remark. Unless noted, calls come from the whole dose curve; as a rule, active = well fitted curve in the direction sought with a large enough effect; inconclusive = small, poorly fitted or top-dose-only effect, or another doubt; inactive = no such curve, though single readings can be large; an effect the other way counts as inactive or inconclusive.

SMILES	Pf growth 96h	Cycloheximide cs	Pf growth 48h	Giardia FBPA inh	NS1 inh	Shiga inhibitor
O=C(O)C/C(=C\c1ccc(Cl)cc1)c1nc2ccccc2o1	0.0%	-1.3	0.0%	11.2%	-5.9%	-4.1
CCOc1ccc(NC(=O)Cc2ccc(S(=O)(=O)N3CCOCC3)s2)cc1OCC	-8.2%	-4.4	26.8%	.	-0.4%	-20.8
CC#CCN(Cc1ccco1)C(=O)C1CCC(=O)N(Cc2ccccc2F)C1 (stereo not given)	0.0%	31.5*	-4.8%	.	-4.4%	29.4
O=C(O)c1ccc(NC(=O)c2ccccc2Br)c(NC(=O)c2ccccc2Br)c1	?	-3.3	-15.0%	17.1%	?	-13.1
Brc1ccc(-c2c[n+]3c(n2-c2ccccc2)SCC3)cc1	?	-1.2	?	7.3%	-1.2%	-3.5
Cc1ccc(S(=O)(=O)NCCC(=O)Nc2ncccc2O)cc1C	-16.5%	.	40.2%	.	.	.
c1ccc(Cn2nnnc2CN2CCN(c3ncccn3)CC2)cc1	4.65µM*	-3.6	-9.2%	3.4%	-7.6%	5.6
O=C(NCc1ccccn1)C(=O)N/N=C/c1ccc2c(c1)OCO2	4.65µM*	16.1	19.8%	-1.1%	3.2%	50.2*
O=C(NC1CCCC1)C(c1ccncc1)N(Cc1ccco1)C(=O)c1ccc(-c2ccccc2)[nH]1 (stereo not given)	67.1%[5.75 µM]	6.8	?	-6.5%	.	32.5
O=C(Cn1nnc(-c2cccs2)n1)OC1CCCCC1	?	18.1*	0.0%	-2.4%	-16.1%	16.7
Nc1ccccc1CNc1nc(NCCO)nc2c1ncn2CCN1CCOCC1	-3.7%	10.7	6.1%	-1.6%	1.3%	29.0
C[C@H](NC(=O)[C@@H]1Cc2ccccc2CN1)C(=O)Nc1ccc2c(c1)OCO2	-7.7%	29.8*	-10.4%	.	-9.4%	24.8
COc1cccc(/C=C2\SC(=O)N(CCC(=O)N3CCCCC3CCO)C2=O)c1 (stereo not given)	10.4µM*	7.4	?	.	-19.7%	12.6
COc1ccc(NC(=O)c2cc(-c3ccc(C)o3)nc3ccccc23)cc1OC	.	37.6*	-68.5%	-25.1%	7.2%	79.6*
N#C/C(=C/c1ccc(N2CCCCCC2)o1)c1cccc(F)c1	.	13.8	-15.3%	?	-8.2%	4.1
Cc1cccc(N2C(=O)CN(Cc3sccc3C)C2=S)c1	-3.8%	6.1	?	1.3%	1.3%	-5.1
CCCCn1nnc(NC(=O)c2ccco2)n1	?	25.8*	32.3%	6.6%	-2.3%	13.1*
O=C(c1cc(-c2cccc(O)c2)on1)N1CCOCC1	-17.1%	12.8*	153.4%	2.7%	-11.6%	23.4*
O=C(CNC(=S)NC(=O)c1ccccc1)c1ccccc1	36.3%	22.7*	62.8%	-0.7%	15.0%	43.9*
CSCCC(NC(=O)c1ccccc1Cl)C(=O)N1CCN(C(c2ccccc2)c2ccccc2)CC1 (stereo not given)	-104.9%	10.9	0.0%	-12.3%	-1.1%	-8.0
O=C1c2ccccc2CN1CCSC(=S)N1CCSCC1	289.7%	47.8*	426.6%	7.9%	.	157.5*
O=[N+]([O-])c1cc(-c2cnc3ccccc3n2)ccc1Cl	41.7%	13.7	12.8%	5.0%	-3.2%	16.8
O=C(O)c1ccc(N=c2oc3cc(O)ccc3cc2C(=O)NCc2ccccc2)cc1	?	7.1	-28.2%	-4.2%	.	3.9
NCCC[C@@H](CC(=O)N[C@@H]1CCNC[C@H]1C(=O)N[C@H](CC(=O)N[C@@H](CCC(=O)O)CC(=O)O)Cc1c[nH]c2ccccc12)NC(=O)C[C@H](Cc1ccccc1)NC(=O)[C@@H]1CNCC[C@H]1N	.	.	.	-16.3%	.	.
COc1cccc(C(=O)Nc2ccc3c(c2)CCCN3C(=O)c2cccs2)c1OC	-8.4%	26.2*	?	.	0.2%	49.0*
SMILES	Pf growth 96h	Cycloheximide cs	Pf growth 48h	Giardia FBPA inh	NS1 inh	Shiga inhibitor
COc1ccc(Nc2nc(-c3cccs3)nc3ccccc23)c(OC)c1	?	5.3	-23.2%	-3.2%	-10.0%	21.8
Cc1ccc2cc(CN(Cc3ccco3)C(=O)NCc3ccccc3)c(=O)[nH]c2c1C	11.7µM*	7.4	-29.4%	6.3%	-10.9%	2.8
CN(C(=O)CCc1nnc(-c2ccc(-c3ccccc3)cc2)o1)C1CCOCC1	32.2%	13.4	?	.	15.0%	30.1*
CNC(=O)/C(=N\O)c1ccccc1	9.28µM*	15.2	46.1%	1.9%	-8.3%	45.1*
CC(C)Cn1c(N)c(C(=O)COC(=O)c2cc(C(F)(F)F)nc3ccccc23)c(=O)n(C)c1=O	?	-2.7	?	-14.1%	4.8%	-14.9
O=C(O)c1ccc(S(=O)(=O)c2ccc3c(c2)C(=O)N(c2ccc(Br)cc2)C3=O)cc1	-15.1%	-2.9	19.9%	.	3.0%	16.1
COc1ccc(/C=N/NC(=O)C2(C)NC(C)(C)Cc3ccccc32)cc1 (stereo not given)	403.1%	2.8	12.9%	8.5%	2.5%	-9.8
COc1ccc(NC(=O)CN(C)C(=O)Cc2ccc(S(=O)(=O)N3CCOCC3)s2)cc1	0.1%	.	?	.	.	.
O=C1OC(OC(=O)c2cccnc2Nc2cccc(C(F)(F)F)c2)c2ccccc21 (stereo not given)	-14.6%	5.3	-7.3%	-7.4%	.	-1.6
CCCC12CN3CCN(CC(C3)/C1=N\NC(=O)c1ccc(C(C)(C)C)cc1)C2	-26.6%	1.2	2.1%	1.6%	24.2%	-7.8
Cc1ccc(Nc2nc3ccc(Cl)cc3n3cnnc23)cc1F	?	-1.7	10.4µM*	0.3%	-3.7%	-6.6
Cc1ccc(O)c(N=Cc2sc3ccccc3c2Cl)c1	?	45.2*	?	-20.8%	-2.7%	73.1*
CCc1ccc2c(c1)C1(NN=C(c3ccc(C)cc3)S1)C(=O)N2 (stereo not given)	?	23.7*	0.415µM*	8.5%	1.7%	73.7*
COC(=O)c1ccccc1NC(=O)CCn1c(=O)oc2ccccc21	88.8%	9.7	7.4%	.	-3.4%	-3.3
O=C(Nc1ccccc1)c1ccc(NCCN2C(=O)CCC2=O)c([N+](=O)[O-])c1	13.8%	-0.6	11.8%	0.3%	-1.5%	-8.0
CC(C)CN(C(=O)C1CCCO1)C1CCS(=O)(=O)C1 (stereo not given)	23.3%	.	8.9%	.	.	.
Cc1cccc2cc(CN(Cc3ccco3)C(=O)c3cccs3)c(=O)[nH]c12	9.28µM*	-3.2	10.4µM*	12.0%	-9.6%	17.4
Cn1c(N)c(S(=O)(=O)N2CCN(c3ccccc3Cl)CC2)c(=O)n(C)c1=O	?	-1.1	-26.9%	2.0%	-2.6%	-13.4
COc1ccc(S(=O)(=O)Nc2ccc(F)cc2F)cc1C(=O)N1CCOCC1	?	-1.2	7.3%	-5.4%	-1.0%	17.8
COc1ccc(CNC(=O)C(C)n2ccc3cc(S(=O)(=O)N4CCCCCC4)ccc32)cc1 (stereo not given)	?	-1.0	?	-4.7%	17.0%	-3.2
CC(C)(C)c1ccc(S(=O)(=O)N2CCC(NC(=O)c3ccco3)CC2)cc1	8.9%	-6.2	?	.	-0.4%	-9.4
COc1ccc(N2C(=O)C3C(C2=O)C(C(=O)c2ccc(Cl)cc2)N2CCCC32)cc1 (stereo not given)	?	33.6*	?	-25.3%	-7.3%	90.3*
O=C(c1cn(CC2CCCCC2)nn1)N1CCN(c2ccc(F)cc2)CC1	15.0%	30.2*	4.2%	.	-21.8%	48.8*

Bioassay records from PubChem.
